Measured values from PubChem BioAssay AID624330 (Southern Research Specialized Biocontainment Screening …, 2012).
Where “and” joins values, the source holds several entries; their conditions need not be identical. Identical values can stand only once. Out of some 340,000 compounds screened, about 2,100 (0.62%) were called active.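 How the source made its calls: active means first-screen hits whose inhibition reached a set limit at any dose in the follow-up dose series; inconclusive means inhibition above the set first-screen limit but never retested; inactive means the rest.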 Only a sample is shown. Results with a measured potency or affinity are listed apart.

Target: Rac GTPase-activating protein 1 (Homo sapiens) (UniProt Q9H0H5)
Sequence (Q9H0H5 whole entry, looked up): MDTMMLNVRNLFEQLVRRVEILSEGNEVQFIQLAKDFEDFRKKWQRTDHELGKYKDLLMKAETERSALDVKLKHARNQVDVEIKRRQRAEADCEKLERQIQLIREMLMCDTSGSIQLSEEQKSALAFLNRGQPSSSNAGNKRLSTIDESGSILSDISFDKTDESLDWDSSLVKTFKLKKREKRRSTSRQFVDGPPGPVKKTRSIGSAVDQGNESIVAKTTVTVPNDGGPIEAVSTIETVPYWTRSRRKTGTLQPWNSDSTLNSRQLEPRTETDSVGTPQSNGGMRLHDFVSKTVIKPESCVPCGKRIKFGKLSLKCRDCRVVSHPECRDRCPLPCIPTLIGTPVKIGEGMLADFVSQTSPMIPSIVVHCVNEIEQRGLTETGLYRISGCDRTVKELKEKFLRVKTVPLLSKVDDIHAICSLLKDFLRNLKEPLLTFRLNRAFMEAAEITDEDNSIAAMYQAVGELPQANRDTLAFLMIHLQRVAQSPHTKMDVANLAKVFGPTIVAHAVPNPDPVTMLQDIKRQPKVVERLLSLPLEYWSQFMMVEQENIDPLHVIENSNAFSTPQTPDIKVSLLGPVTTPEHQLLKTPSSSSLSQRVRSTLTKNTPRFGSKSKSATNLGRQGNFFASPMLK
Experiment: blockers of MgcRacGAP-driven Rac1 GTP hydrolysis – biochemical, ADP Hunter fluorescence, primary and confirmatory, confirmation (AID 624330);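 further: fluorescence reports GDP produced by GAP-driven GTP hydrolysis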
Conditions: MgcRacGAP-stimulated Rac1 GTP hydrolysis, at 30 µM, active compounds read high, GST-tagged Rac1 F28L mutant substrate

inhibition, inactive:
O=C(COC(=O)CNC(=O)c1ccc(Br)cc1)NCCC1=CCCCC1 11.9%, Cc1cccc2cc(CN(CC(C)C)S(=O)(=O)c3ccccc3)c(=O)[nH]c12 8.17%, O=c1c2ccccc2c(C=Nc2ccc(Cl)cn2)c(O)n1-c1cc(Cl)ccc1N1CCOCC1 12.5%, Oc1ccc2c(c1)c1ccccc1c1ncccc21 17.4%, Brc1cc2[nH]cnc2c2ccccc12 8.14%, CCN(CC(=O)Nc1c(F)cccc1F)C(=O)c1cccc(S(=O)(=O)N(C)c2ccccc2)c1 2.67%, COC(=O)C=CSC(=S)C1CCCC1=N (stereo not given) 6.77%, COc1ccccc1-c1cn(-c2ccccc2)c(=S)[nH]1 10.3%, N#CCCn1c(SCC(=O)c2c[nH]c3ccccc23)nc2ccccc21 15.1%, Cc1nn(-c2cc(C(F)(F)F)ccc2Cl)c2nc(C(Cl)(Cl)Cl)[nH]c(=O)c12 9.52%, COc1ccc(C2C3=C(CC(C)(C)CC3=O)Oc3ncn(Cc4ccccc4)c(=N)c32)cc1 (stereo not given) 2.61%, COC(=O)C(=Cc1ccc(OCc2ccc([N+](=O)[O-])cc2)c(OC)c1)C(=O)OC 13.9%, COc1cc(/C=C/C(=O)O)ccc1OCc1ccc([N+](=O)[O-])cc1 7.48%, C/C(N)=C(/C#N)C(=O)CSc1nnc(SCc2ccc(Cl)cc2)s1 2.43% and 2.31%, COc1cc(C(=O)NNC(=O)CNC(=O)C2CCCCC2)ccc1OC(C)C 0.59%, Cc1ccc(S(=O)(=O)N2[C@@H](c3ccc(F)cc3)C(C(=O)O)=C[C@H]2CC2CCCC2)cc1 11%, CN(C)c1ccc(NC(=O)CN2C(=O)CC(c3ccccc3)=Nc3ccccc32)cc1 30.9%, Cc1ccc(NC(=O)CN2C(=O)c3ccccc3C2=O)cc1 10.7%, COc1ccc(NC(=O)CCN2C(=O)c3cccc([N+](=O)[O-])c3C2=O)cc1 6.66%, CCOc1ccc(NC(=O)CCN2C(=O)c3cccc([N+](=O)[O-])c3C2=O)cc1 3.27%, O=C(CN1C(=O)c2ccccc2C1=O)Nc1ccccc1 1.35%, CN1CC(=O)N(CC(=O)Nc2ccc(F)cc2)c2ccccc2C1=O -12.2%, CN1CC(=O)N(CC(=O)NCc2ccc(F)cc2)c2ccccc2C1=O 1.75%, CN(C)c1ccc(NC(=O)CN2CCc3ccccc3C2)cc1 14.3%, COC(=O)Nc1nnc(-c2ccc(OC)cc2)s1 16%, COc1ccc(C(=O)NNC(=O)COc2ccc(Cl)cc2C)cc1S(=O)(=O)N1CCOCC1 6.89%, O=C(NCCN1CCOCC1)C(Sc1ccccc1)c1ccccc1 (stereo not given) 15.2%, NCCSc1c(-c2ccc(Cl)cc2)[nH]c2ccccc12 8.34%, O=C(COC(=O)c1c(F)cccc1Cl)NC(=O)Nc1ccc2c(c1)OCCO2 0.21%, CC(=O)NC12CC3CC(C1)CC(C(=O)N1CCN(S(=O)(=O)c4ccccc4[N+](=O)[O-])CC1)(C3)C2 9.33%, COCCNC(=O)c1cc(-c2ccccc2)nn1Cc1cc(C)no1 2.94%, O=c1oc2cc(O)ccc2c2ccccc12 17.2%, Cc1c(-c2ccccc2)c(=O)oc2cc(O)ccc12 7.91%, COc1ccc(F)cc1S(=O)(=O)NCC1CCCO1 (stereo not given) 1.18%, O=C(CSc1nc(-c2ccco2)cc(C(F)(F)F)n1)Nc1ccc2c(c1)OCO2 4.87%, Cc1ccc(CNc2nc(C)nc3sc4c(c23)CCC4)cc1 5.5%, Cc1nc(Nc2cccc(O)c2)c2c3c(sc2n1)CCC3 10.2%, O=C(c1cccc(S(=O)(=O)N2CCCCCC2)c1)N1CCN(c2ccccc2F)CC1 2.31%, O=C(CCCn1cncn1)N1CCCC(Nc2ccc(F)cc2)C1 (stereo not given) 5.12%, COc1ccccc1OCC(=O)N1CCCC(Nc2ccc(C)c(C)c2)C1 (stereo not given) 14.2%, COc1ccccc1OCC(=O)N1CCCC(Nc2ccc(F)c(F)c2)C1 (stereo not given) 7.15%, O=C(CSc1ccccc1)N1CCCC(Nc2ccccc2)C1 (stereo not given) 8.49%, COc1ccc(NC2CCCN(C(=O)CSc3ccccn3)C2)cc1OC (stereo not given) 30.4%, CC(C)c1ccc(NC2CCCN(C(=O)CCCn3cncn3)C2)cc1 (stereo not given) 6.88%, O=C1CCCN1CCC(=O)N1CCCC(Nc2ccc(F)cc2)C1 (stereo not given) 7.82%, O=C1CCCN1CCC(=O)N1CCCC(Nc2ccc(F)c(F)c2)C1 (stereo not given) 7.57%, C[C@@H]1CN([C@@H](C)CO)C(=O)c2cc(Br)cnc2O[C@@H]1CN(C)C(=O)Nc1ccc(F)cc1 9.67%, C[C@H](NC(N)=O)C(=O)OCC(=O)Nc1ccc(OC(F)F)cc1 5.01%, COc1ccc(C2C(C(=O)NCc3ccco3)CCC(=O)N2c2ccc(OC)cc2)cc1 (stereo not given) -1.81%, O=C(CN1CCCC1)Nc1cccc(Cl)c1 6.77%, CN(CCOc1ccc(Cl)cc1)C(=O)c1cccc(S(=O)(=O)N2CCN(c3ccc(F)cc3)CC2)c1 2.42%, COc1ccc(/C=N/n2c(C)nnc2C)c(OC)c1OC 8.6%, COc1cccc(/C=N/n2c(-c3n[nH]c4c3CCC4)n[nH]c2=S)c1OC 10.4%, COc1cccc(/C=N/n2c(C3CCCCC3)n[nH]c2=S)c1O 17.5%, COc1ccc(/C=N/n2c(SC)nnc2-c2ccccc2)c(OC)c1OC 10.5%, COc1ccc(/C=N/n2c(SC)nnc2-c2ccccc2)cc1C 12.1%, COc1ccc(/C=N/n2c(-c3ccc(C)cc3)n[nH]c2=S)cc1OC 8.75%, COc1ccc(/C=C/C(=O)OC2CCCCC2CN(C)C)cc1 (stereo not given) 1.25%, CCN1CNC(=S)N(c2cccc(C)c2C)C1 7.09%, O=C(O)C1(S(=O)(=O)c2ccc(Cl)cc2)CCC1 6.58%, Cc1cccc(N2N=C(C(=O)Nc3nc(C)cs3)CCC2=O)c1 10.5%, O=C(Nc1cccnc1)c1ccccc1F 6.52%, O=C1Nc2ccccc2C1=NN1CCCCCC1 -3.27%, O=C1Nc2ccccc2/C1=N\N1CCOCC1 3.01%, CCN(Cc1ccccc1)S(=O)(=O)c1ccc(S(=O)(=O)N2CCN(CCC#N)CC2)cc1 -2.32%, Cc1ccc(NC(=O)CN(C)C(=O)CCSc2ccc(F)cc2)cc1 5.93%, COc1cccc(CN(C)C(=O)c2ccc(C)c(S(=O)(=O)N3CCCCC3)c2)c1 3.14%, COCCN(C(=O)CNC(=O)c1cccs1)C(C(=O)NC1CCCC1)c1cccs1 (stereo not given) 8.07%, COc1ccc(NC(=S)NCCSc2ccc(Cl)cc2)c(OC)c1 -1.73%, c1ccc(Nc2ccc3c4c(cccc24)CC3)cc1 16.2%, CC(=O)Nc1ccc2c3c(cccc13)CC2 3.29%, COCc1[nH][nH]c(=O)c1C=Nc1ccccc1 9.38%, O=[N+]([O-])c1ccccc1N=Nc1ccc(O)cc1 9.07%, O=C(OCc1ccccc1Cl)c1cccnc1Cl -1.97%, CCCCn1c(N)c(N(CCOC)C(=O)C(C)N2C(=O)c3ccccc3C2=O)c(=O)[nH]c1=O (stereo not given) 0.26%, CC(OC(=O)c1ccc(Cl)c([N+](=O)[O-])c1)C(=O)N1CCN(Cc2ccccc2)CC1 (stereo not given) 3.69%, CCOc1ccccc1C(=O)NCC(=O)N(C)Cc1ccccc1C 6.49%, COc1ccccc1N(C)S(=O)(=O)c1ccc(C(=O)Nc2cccc(Br)c2)cc1 4.53%, CCc1ccc(-n2c(=O)c3ccccc3n3c(=S)[nH]nc23)cc1 12.2%, COc1cccc(-n2c(=O)c3ccccc3n3c(=S)[nH]nc23)c1 13.7%, CCOC(=O)c1oc2ccccc2c1NC(=O)C(C)(C)C 4.02%, O=C(c1ccccc1)c1ccc(N2CCOCC2)c(F)c1 9.91%, Cc1cccc(C(=O)N2CCC(N3CCC(C(=O)N4CCOCC4)CC3)CC2)c1 7.61%, CCC1Sc2ccccc2N(CC(=O)NC2CC2)C1=O (stereo not given) -0.26%, Cc1cc(C)cc(N2C(=O)C=CC2=O)c1 1.25%, O=C(O)c1cccc(N2C(=O)C=CC2=O)c1 9.07%, COc1cccc(C(=O)NCC(c2ccco2)N2CCc3ccccc3C2)c1 (stereo not given) 7.73%, N#CC1=C(S)N(c2ccccc2)C(c2cccs2)NC1=O (stereo not given) 53%, Cc1ccccc1N1C(S)=C(C#N)C(=O)NC1c1cccs1 (stereo not given) 39%, Cc1cccc(N2C(S)=C(C#N)C(=O)NC2c2ccco2)c1 (stereo not given) 48.2%, N#CC1=C(S)N(c2ccc(F)cc2)C(c2cccs2)NC1=O (stereo not given) 38.9%, COC(=O)c1nnc(-c2ccccc2)nc1OC 4.64%, CCN(CC(=O)Nc1ccccc1C(F)(F)F)C(=O)c1cc(-c2cccs2)nn1-c1ccccc1 1.06%, CCC(=O)OCc1cc(=O)oc2ccc3ccccc3c12 9.78%, O=C(c1cncc(Br)c1)N1CCN(S(=O)(=O)c2ccc3ccccc3c2)CC1 2.91%
